Screens from PubChem.
The list is not random: actives were taken first. Their share in the collection is about 1.7%.
Pyk2 oligo antag – antagonists of Pyk2 self-association, primary screen, Q293 cells, FERM NanoBiT luminescence, HTS. hits give low values. AID 1347419, 2020. Protein-tyrosine kinase 2-beta (Homo sapiens), Q14289. 0.83% of 99,000 active. z-score (the deposit names both 25 µM and 10 µM);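 active = Z-score of -3 or lower, scaled per plate to the spread of control and sample wells; inactive = z-score above -3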;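 also: negative z-score means lost luminescence so less FERM oligomerization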
Target sequence (Q14289 whole entry, looked up): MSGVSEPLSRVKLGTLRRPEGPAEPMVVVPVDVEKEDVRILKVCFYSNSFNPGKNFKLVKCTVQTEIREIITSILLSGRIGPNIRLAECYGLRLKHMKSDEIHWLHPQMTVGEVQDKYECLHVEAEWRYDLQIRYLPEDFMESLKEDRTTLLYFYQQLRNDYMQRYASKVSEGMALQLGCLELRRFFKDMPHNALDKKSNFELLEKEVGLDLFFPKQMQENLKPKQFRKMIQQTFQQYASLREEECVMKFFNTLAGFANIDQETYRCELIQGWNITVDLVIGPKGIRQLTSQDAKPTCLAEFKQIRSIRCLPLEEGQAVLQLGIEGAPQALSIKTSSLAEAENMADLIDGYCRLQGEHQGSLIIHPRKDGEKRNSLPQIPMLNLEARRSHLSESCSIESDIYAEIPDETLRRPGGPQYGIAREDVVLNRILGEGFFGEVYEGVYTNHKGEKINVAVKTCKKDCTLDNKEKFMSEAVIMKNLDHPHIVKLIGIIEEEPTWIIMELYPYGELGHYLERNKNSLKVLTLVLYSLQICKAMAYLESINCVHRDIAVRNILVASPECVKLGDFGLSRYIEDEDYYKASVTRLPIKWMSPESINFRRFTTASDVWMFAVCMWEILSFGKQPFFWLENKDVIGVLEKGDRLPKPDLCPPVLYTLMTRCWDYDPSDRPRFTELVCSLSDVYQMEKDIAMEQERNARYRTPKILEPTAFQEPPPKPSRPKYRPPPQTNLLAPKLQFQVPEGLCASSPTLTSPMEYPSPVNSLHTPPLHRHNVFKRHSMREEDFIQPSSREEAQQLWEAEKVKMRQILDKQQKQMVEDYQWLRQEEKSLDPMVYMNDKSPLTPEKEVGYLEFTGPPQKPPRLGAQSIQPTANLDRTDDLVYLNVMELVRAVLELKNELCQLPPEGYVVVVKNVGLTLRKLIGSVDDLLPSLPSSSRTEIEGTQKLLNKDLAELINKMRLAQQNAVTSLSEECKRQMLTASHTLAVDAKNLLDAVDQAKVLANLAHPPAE
PLK1 PBD inh – Plk1 polo box domain binding inhibitors, primary screen, biochemical, fluorescence polarization; Serine/threonine-protein kinase PLK1 (Homo sapiens), P53350; Plk1 PBD phosphopeptide binding; inhibition, %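 (tested at about 20 µM)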; 0.13% of 97,000 active; AID 693, 2007; in the data active = inhibition above about 34%, passing the limit was not always enough
PLK1 kinase inh – human PLK1 kinase inhibitors, primary screen, biochemical, TR-FRET; inhibition, % at 10 µM; Serine/threonine-protein kinase PLK1 (Homo sapiens), P53350; 0.53% of 97,000 active; recombinant PLK1 kinase, TR-FRET peptide phosphorylation;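 active = inhibition of 50% or more in the single-concentration screen; inactive = inhibition below 50%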;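 also: 0% = DMSO max control and 100% = H-89 dihydrochloride min control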
LYP inh 2 – PTPN22 phosphatase inhibitors, primary screen, biochemical, DiFMUP fluorescence, 2 µM | inhibition, % at 2 µM | Tyrosine-protein phosphatase non-receptor type 22 (Homo sapiens), Q9Y2R2 | recombinant LYP catalytic domain | 0.21% of 96,000 active;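 active = inhibition at 2 µM at or above a set limit, the screen mean plus 3 SD, cut at about 24% in these data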;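 also: 0% = DMSO with enzyme and 100% = enzyme fully blocked by orthovanadate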
LYP act – LYP phosphatase activators, primary screen, biochemical, DiFMUP fluorescence, 2 µM | Tyrosine-protein phosphatase non-receptor type 22 (Homo sapiens), Q9Y2R2 | recombinant LYP; 0 = plate median, 100 = signal doubled | activation, % at 2 µM | 0.11% of 96,000 active;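 active = activation at 2 µM above a set limit, the mean plus 5 SD, cut at about 37% in these data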
PTPN22 act conf – retest of PTPN22 activators, confirmation, biochemical, DiFMUP fluorescence, single concentration | shares compounds with LYP act | Recombinant LYP, activation; zero set by plate's median compound well | activation, % at 2 µM | 100 tested, under 10 active; call rule not given here
Active calls of the source: *; . = no result shown.

SMILES | Pyk2 oligo antag | PLK1 PBD inh | PLK1 kinase inh | LYP inh 2 | LYP act | PTPN22 act conf
COC(=O)[C@H](Cc1ccccc1)NC(=O)NCc1ccc(S(N)(=O)=O)cc1 | -0.57 | -2 | -4 | -48 | 44* | 6
CC(C)(C)NCCCCOc1ccc(F)cc1 | 2.4 | 14 | -10 | -43 | 40* | -2
C#CCOC(=O)Nc1ccc(=O)n(Cc2c(Cl)cccc2Cl)c1 | 0.61 | -2 | 0 | -5 | 8 | .
CCC(=O)NC(C)C(c1cccs1)N1CCN(c2ccccc2)CC1 (stereo not given) | -0.28 | 21 | -14 | -48 | 43* | 4
COc1cc2nc(SCC(N)=O)n(CCC3=CCCCC3)c(=O)c2cc1OC | 0.17 | -10 | -12 | -42 | 41* | -3
CCOc1ccc(C(=O)NCCn2cc(SCC(=O)Nc3cc(C)on3)c3ccccc32)cc1 | -0.68 | -20 | -1 | -4 | 4 | .
O=C(Cn1nnc2c(cnn2-c2ccccc2)c1=O)N1CCN(c2ccccc2F)CC1 | 2 | -13 | -10 | -8 | 7 | .
CC(C)Cn1c(SCC(=O)NCc2ccc(Cl)cc2)nnc1-c1cccc(S(=O)(=O)N2CCOCC2)c1 | 1.4 | -10 | -10 | 12 | -9 | .
COC(=O)c1ccc2c(c1O)C(=O)c1ccccc1C2=O | -0.97 | -6 | -1 | -48 | 46* | 3
N#Cc1ccc(-c2ccc(F)cc2)nc1SCC(=O)Nc1sc2c(c1C#N)CCC2 | -1.7 | 5 | -26 | 3 | 0 | .
CCCCSc1nnc2n(CCc3ccccc3)c(=O)c3c4c(sc3n12)COC(C)(C)C4 | 1.3 | -11 | -11 | 5 | -4 | .
COCCOC(=O)C1=C(C)N(Cc2ccccc2)C(=O)NC1c1ccc(OC)cc1 (stereo not given) | -1.3 | -12 | -10 | 0 | 0 | .
COc1ccc(NC(=O)CSc2nc(C)c3c(c2C#N)CCCC3)cc1 | -2.3 | -17 | -11 | -44 | 47* | 3
CCOc1ccc(CN2CCNC(=O)C2CC(=O)OC)cc1 (stereo not given) | . | 19 | -8 | -38 | 37* | -5
O=C(NCc1cccnc1)c1ccccc1Br | -0.32 | -1 | -9 | 2 | 0 | .
COC(=O)c1sccc1NC(=O)c1ccc(C)s1 | -0.91 | -12 | -1 | -50 | 43* | 2
COC(=O)C(C)Sc1nnc(Cc2cc(=O)[nH]c(=O)[nH]2)n1-c1cccc(OC)c1 (stereo not given) | . | -1 | -6 | 4 | -5 | .
O=C(c1ccccn1)N(Cc1cc2ccccc2[nH]c1=O)C1CCCCC1 | 0.35 | 9 | -10 | -40 | 41* | -3
CCOc1cc(-c2c(C#N)c(=O)[nH]c3c2c(C)nn3-c2ccc(F)cc2)ccc1O | -1.3 | . | . | . | . | .
C=CCn1c(SCC(=O)Nc2c(C)nn(Cc3ccccc3)c2C)nnc1C(O)c1ccccc1 (stereo not given) | 0.53 | -16 | -10 | -49 | 43* | -1
c1ccc(-c2nnc(SCCC3OCCCO3)o2)cc1 | -0.13 | 16 | -17 | -42 | 47* | -2
COc1ccccc1C(c1nnnn1Cc1ccco1)N1CCN(c2cccc(C)c2C)CC1 (stereo not given) | -0.25 | -20 | -9 | -1 | -1 | .
O=C(CCn1c(=O)[nH]c2ccsc2c1=O)N1CCN(Cc2ccc3c(c2)OCO3)CC1 | -1.4 | 6 | -12 | -40 | 45* | -2
O=C(CSc1ncnc2c1nnn2Cc1ccccc1F)N1CCN(c2ccccc2)CC1 | 1.1 | 25 | -5 | 13 | -15 | .
COc1ccc(OC)c(NC(=O)Cn2cc(C#N)c3cc(Br)ccc32)c1 | -1.9 | -4 | -4 | -10 | 7 | .
SMILES | Pyk2 oligo antag | PLK1 PBD inh | PLK1 kinase inh | LYP inh 2 | LYP act | PTPN22 act conf
O=C(CCNS(=O)(=O)c1cccs1)Nc1ccccc1F | 0.76 | 6 | -9 | -38 | 42* | -4
COC(=O)/C=c1/s/c(=C(/C#N)C(=O)N2CCOCC2)n(-c2ccccc2)c1=O | -0.88 | -26 | -22 | 3 | -1 | .
CCC(C)OC(=O)C1C(c2ccccc2)C(C(=O)O)C1c1ccccc1 (stereo not given) | 1.6 | -3 | -3 | -38 | 40* | -10
O=C(NNC1=C(C(=O)C(F)(F)F)CCC1)c1ccc(Cl)cc1 | 0.32 | -4 | -18 | -40 | 45* | 0
CC(C)(C)NC(=O)CC(c1ccccc1)c1ccccc1O (stereo not given) | 0.28 | -3 | -15 | 2 | 1 | .
CCc1ccccc1NC(=O)CC(O)(C(=O)OC)C(F)(F)F (stereo not given) | -0.07 | -10 | 8 | -37 | 37* | -4
Cc1c(-c2nc(N)nc(Nc3ccccc3)n2)oc2ccccc12 | -1.8 | 1 | -12 | -37 | 37* | -1
O=C(Nc1nc2ccccc2s1)c1ccc(Cl)s1 | . | 22 | -12 | 0 | -2 | .
CCN1CCCC1CNC(=O)Cn1cccc1C(=O)c1ccccc1 (stereo not given) | -0.77 | -9 | -3 | -1 | -1 | .
COC(=O)CCC(=O)c1oc2ccc(Br)cc2c1N | 0.99 | 26 | -12 | -2 | 2 | .
COc1ccccc1-n1cnnc1SCC(=O)c1ccc[nH]1 | 1.9 | -8 | -2 | -12 | 12 | .
CCNC(=O)CN(c1ccc(C)cc1)S(=O)(=O)c1ccccc1 | -0.31 | 25 | -10 | -2 | -2 | .
CN(C)c1ccc(/C=C/C=C2/SC(=S)N(c3ccccc3)C2=O)cc1 | -3* | -16 | -8 | -38 | 40* | 0
Cc1cc(F)ccc1NCc1cccnc1 | -0.06 | 18 | -8 | -36 | 38* | 6
COC(=O)c1ccccc1NC(=O)N1CCN(C/C=C/c2ccccc2)CC1 | -0.29 | -7 | -9 | -12 | 7 | .
CCOC(=O)C1C(c2ccccc2)C(C(=O)OCC)C1c1ccccc1 (stereo not given) | 0.82 | 1 | -7 | -7 | 2 | .
S=c1[nH]ncn1-c1ccccn1 | 0.51 | -22 | -9 | -49 | 46* | -4
O=C(NC(=S)NCc1ccccc1)C1CCCCC1 | -0.37 | -18 | -3 | -35 | 39* | 4
OCCCCCN=c1cc(-c2ccccc2)oc2ccc(Cl)cc12 | -0.81 | 2 | -6 | -38 | 40* | -4
c1ccc2c(c1)ncn2Cc1nnc2sc(-c3ccncc3)nn12 | -0.04 | -1 | -14 | -56 | 51* | 7
COC(=O)c1cc(NC(=O)C2CC=CCC2C(=O)O)cc(C(=O)OC)c1 (stereo not given) | -0.52 | -36 | -4 | -15 | 13 | .
CCNS(=O)(=O)c1ccc2c3c(cccc13)C(=O)N2 | 0.21 | 24 | -13 | -13 | 13 | .
Cc1cccc(OCC(=O)NC(=S)Nc2ccc(S(=O)(=O)NC3CCCCC3)cc2)c1 | 1 | 1 | -9 | 14 | -14 | .
